# Sampled rows, rich in hits. Any-hit rate of the full collection: about 7.6%.
# RORg inh: qHTS for inhibitors of ROR gamma transcriptional activity. Nuclear receptor ROR-gamma (Mus musculus), P51450. Drosophila S2 Gal4-RORgamma UAS-luciferase reporter, 20 h. Potency, µM (titrated, usually from 53.6 µM), inactives show at the highest dose activity change, negative = inhibition, actives largely listed as inhibitors. 310,000 tested, 5.4% active; further: potency means the concentration at half of the fitted maximal effect; on the % scale 0 is the no-effect control and ±100 the full control effect; nearly all actives have a fitted effect of over 60% in size
# Target sequence (P51450 whole entry, looked up, the tested form may be a part): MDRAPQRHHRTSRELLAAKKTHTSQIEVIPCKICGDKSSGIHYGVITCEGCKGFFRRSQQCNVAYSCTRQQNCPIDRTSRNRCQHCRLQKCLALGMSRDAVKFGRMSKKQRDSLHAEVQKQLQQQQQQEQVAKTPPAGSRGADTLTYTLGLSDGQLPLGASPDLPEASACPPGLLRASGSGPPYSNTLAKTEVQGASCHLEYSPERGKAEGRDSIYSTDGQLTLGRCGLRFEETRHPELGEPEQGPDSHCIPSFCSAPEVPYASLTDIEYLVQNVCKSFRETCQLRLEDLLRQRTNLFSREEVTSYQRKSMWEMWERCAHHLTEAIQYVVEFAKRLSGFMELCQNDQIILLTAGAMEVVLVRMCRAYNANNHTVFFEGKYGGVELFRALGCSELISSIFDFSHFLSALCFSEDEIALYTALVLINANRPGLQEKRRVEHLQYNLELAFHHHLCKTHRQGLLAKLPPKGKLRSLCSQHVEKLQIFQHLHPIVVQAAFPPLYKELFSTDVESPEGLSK
#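 Schneider cells (Drosophila), stable Gal4 DBD–ROR gamma + UAS-luc; 1 hr cmpd preincubation; Cu2+ induction 700 uM final; 20 hr ambient; luminescence.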
# VP16 counter: VP16 counterscreen qHTS for inhibitors of ROR gamma transcriptional activity. Drosophila S2 Gal4-VP16 UAS-luciferase, luminescence, 20 h. Potency, µM (series often up to 53.6 µM), without a hit: at the top dose activity, negative = inhibition, actives largely listed as inhibitors. 310,000 tested, 3.5% active. AID 2546, 2010;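 further: Gal4-VP16 expression switched on by copper sulfate through the metallothionein promoter; potency means the concentration at half of the fitted maximal effect; on the % scale 0 is the no-effect control and ±100 the full control effect; nearly all actives have a fitted effect of over 50% in size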
# BRCA1 expr act: qHTS Assay to Identify Small Molecule Activators of BRCA1 Expression. Potency, µM (highest dose often 46.1 µM), inactives show top-dose activation, usual class: activators. MCF7-BRCA1-FFLuc reporter, luminescence, 48 h; response scale: scaled: vehicle 0%, 10 µM genistein 100%. 380,000 tested, 1.1% active; further: potency means the concentration at half of the fitted maximal effect; nearly all actives have a fitted effect of over 80% in size
#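 Using MCF7 cells harboring a BRCA1 firefly luciferase reporter, plated 2 h before compound pinning, the screen measured luminescence after 48 h incubation. Responses were normalized to DMSO and 10 microM genistein, then fitted for concentration-effect.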
# ELG1 repair inh: qHTS screen for small molecules that inhibit ELG1-dependent DNA repair in human embryonic kidney (HEK293T) cells expressing luciferase-tagged ELG1; HEK293T ELG1-luciferase reporter, luminescence, 16 h; DNA damage induced by 5-fluorouridine; Potency, µM (top dose mostly 46.1 µM), for the others: at the top dose activity change, negative = inhibition, usual class: inhibitors; 330,000 tested, 2.3% active; AID 504467, 2011; further: potency means the concentration at half of the fitted maximal effect; on the % scale 0 is the no-effect control and ±100 the full control effect; nearly all actives have a fitted effect of over 55% in size
#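 Overnight (16 hr) co-exposure of 2,000 cells/well to 5-fluorouridine and compound at 37 °C preceded detection. Luciferase was quantified via ONE-Glo luminescence; loss of signal denotes inhibition.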
# p53 reactivator: qHTS assay for re-activators of p53 using a Luc reporter; H1299 p53-A138V BP100-luciferase reporter, luminescence, 24 h; Potency, µM (highest dose often 92.2 µM), inactives show at the top dose activity change, positive = activation, hits mostly activators; 320,000 tested, 0.063% active; AID 504706, 2011; further: potency means the concentration at half of the fitted maximal effect; % of control where 0% means no effect; nearly all actives have a fitted effect of over 45% in size
#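 p53-null H1299 cells stably carrying temperature-sensitive p53-A138V and a BP100-luciferase reporter were pinned with compounds (4-point, 1:5 series) and held 24 hrs at 37 deg C. Luminescence was read 10 min after detection reagent.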
# Giardia kill: Small Molecules that selectively kill Giardia lamblia: qHTS | Giardia lamblia trophozoite viability | activity change, % at 7.66 µM, hits read low | 340,000 tested, 0.15% active | AID 540267, 2011; in the data active means activity change below about -80%; inconclusive means between about -30% and that limit;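 further: parasites exposed to compound for two days anaerobically before the ATP read; on the % scale 0 is the no-effect control and ±100 the full control effect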
#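 Anaerobic 48 hrs incubation at 37 deg C of 100 trophozoites/well with test compounds; ATPLite 1-Step luminescence, 15-30 min RT, reports cellular ATP as viability.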
# * hit, by the source's call; u = inconclusive; x = no result given; [ ] = another dose, or the depositor's remark. Unless noted, the call rests on the fitted dose curve; in most records, active means well fitted curve in the direction sought with a large enough effect; inconclusive means small, poorly fitted or top-dose-only effect, or another doubt; inactive means no such curve, though single readings can be large; an effect the other way counts as inactive or inconclusive.
SMILES,RORg inh,VP16 counter,BRCA1 expr act,ELG1 repair inh,p53 reactivator,Giardia kill
O=C(c1ccco1)N1N=C(c2ccc(Br)cc2)CC1(O)C(F)(F)F (centres undefined),7.1µM*,u,0%,u,0%,-23
OCC1OC(O)C(O)C(O)C1O (centres undefined),9%,-4%,x,x,x,x
COc1ccccc1C1CC(=O)Oc2cc(C)c(Cl)cc21 (centres undefined),9%,-15%,0%,6%,6%,3
O=C(CN1C(=O)CC(c2ccco2)Sc2ccccc21)NCc1ccc2c(c1)OCO2 (centres undefined),u,19%,-31%,u,-9%,-5
O=C(CSc1ncccn1)Nc1cc(Cl)ccc1[N+](=O)[O-],-12%,-18%,-15%,22%,4%,10
CCN(C(=O)CC(C)C)c1nnc(Cn2nnc3ccccc32)s1,18%,u,0%,8.2µM*,-1%,-13
Cc1ccc(C(=O)NC(=S)NNC(=O)c2cccc([N+](=O)[O-])c2)cc1,4.5µM*,7.1µM*,-28%,-11%,11%,0
Cc1ccc(NC(=O)c2ccc([N+](=O)[O-])cc2Cl)nc1,-17%,u,1.1µM*,u,u,u
O=C(CSc1nc2[nH]ncc2c(=O)[nH]1)c1ccc(Cl)cc1,29%,1%,x,7%,4%,x
Cc1ccc(C)c(NC2=NS(=O)(=O)c3ccccc32)c1,-8%,2%,-9%,-11%,-10%,-3
CCc1cc2c3c([nH]c2cc1S(=O)(=O)N1CCC2(CC1)OCCO2)CCCC3=O,24%,-10%,-29%,-4%,-6%,11
COc1ccc(OC)c(NC(=S)NN2CCOCC2)c1,28µM*,-8%[0.365 µM],22%,-22%,-7%,-8
Cc1ccc(NC(=O)CSc2nnnn2C)cc1S(=O)(=O)N(C)C,28%,-4%,12%,u,8%,-17
Cc1ccc(S(=O)(=O)c2nc(S(C)(=O)=O)sc2NCC2CCCO2)cc1 (centres undefined),3%,-4%,4%,u,-5%,8
O=c1c2cc(Cl)ccc2[nH]c(=S)n1Cc1ccccn1,2.2µM*,3.2µM*,-6%,u,14%,0
COc1ccc(OC)c(S(=O)(=O)ON2C(=O)c3ccccc3C2=O)c1,5.6µM*,7.9µM*,-39%,-1%,-3%,-20
N#C/C(=C\c1ccc(OC(=O)c2ccccn2)cc1)C(N)=O,8%,1%,-5%,u,-6%,24
COc1cccc(/C=N/NC(=O)CNC(=O)c2ccco2)c1O,1.6µM*,20µM*,-25%,8.2µM*,18%,-5
CCN(CC)Cc1nc2c(c(=O)[nH]1)C(CC)(CC)Cc1ccccc1-2,1.6µM*,5µM*,-21%,-6%,2%,-26
CC1(C)CC2CC(C)(CN2/C=N/c2sc3c(c2C#N)CC(C)(C)NC3(C)C)C1 (centres undefined),-34%,-6%,-97%,23µM*,12%,2
COc1ccc(CNn2c(-c3cccs3)nc3ccccc3c2=O)cc1OC,32%,-16%,-5%,8.2µM*,-4%,-18
NS(=O)(=O)c1ccc(NC(=O)Nc2ccc3c(c2)OCO3)cc1,17%,9%,u,u,12%,-24
CCS(=O)(=O)N1CCN(c2ccc(C(=O)NC3C4CC5CC(C4)CC3C5)cc2[N+](=O)[O-])CC1 (centres undefined),u,-19%,-61%,12µM*,-12%,-25
Cn1c(SCC(=O)Nc2ccc(N3CCOCC3)cc2)nnc1C1CC1,x,x,0%,18%,2%,-5
C=CCOC(=O)C1=C(C)NC(=S)NC1/C=C/c1ccccc1 (centres undefined),2.5µM*,6.3µM*,-31%,u,3%,-7
SMILES,RORg inh,VP16 counter,BRCA1 expr act,ELG1 repair inh,p53 reactivator,Giardia kill
Cc1cc(N2CCN(C)CC2)nc2ccc(NC(=S)N3CCN(c4ccc(F)cc4)CC3)cc12,u,-1%[10 µM],4%,-14%,u,-85*
CCOc1ccc(N(C(C)C(=O)N2CCCC2)S(C)(=O)=O)cc1 (centres undefined),6%,-15%,-8%,-5%,7%,-19
COc1ccc(CN(C(=O)CSc2nnc(-c3ccc(F)cc3)o2)c2ccc(F)cc2)cc1,26%,7%,-1%,u,0%,8
COc1ccc(OC)c(NC(=O)Cc2c(C(=O)O)[nH]c3ccc(Cl)cc23)c1,x,x,2%,x,x,x
Cc1cccc(N2CCN(C(=S)Nc3ccc4nc(N5CCN(C)CC5)cc(C)c4c3)CC2)c1C,4.5µM*,4.5µM*,-9%,14%,4%,-82*
O=C(/C=C/c1ccc(Cl)cc1Cl)NC(=S)Nc1ccc(CN2CCOCC2)cc1,3.5µM*,4.5µM*,-21%,-6%,7%,-1
O=C(CCNC(=O)c1ccccc1Cl)NCc1ccncc1,x,x,14%,4%,-6%,-3
CC(C)(C)OC(=O)C[C@H]1C/C=C\C[C@@H](CC(=O)N(CCO)Cc2ccccc2)C(=O)N[C@H](C(C)(C)C)COC1=O,x,x,-24%,5%,3%,u
Cc1ccc(/C=N/NC(=O)c2cccc(S(=O)(=O)Nc3ccccc3Cl)c2)s1,7.1µM*,5µM*,-8%,-7%,1%,-19
Cn1c(-c2cc(Br)ccc2O)n[nH]c1=S,u,u,35%,5%,-3%,9
COc1ccc(-n2c(Cc3cccn3C)nnc2SCC(=O)NCc2ccco2)cc1,21%,-8%,-21%,10%,-1%,-23
CN(CC(=O)Nc1ccc(N2CCOCC2)cc1)C(=O)C12CC3CC(CC(C3)C1)C2,x,x,4%,2%,1%,-4
CSc1ccc(CSCC(=O)N2CCN(S(=O)(=O)c3ccc(C)cc3C)CC2)cc1,x,x,-11%,10µM*,-3%,0
CCc1sc(C(=O)Nc2ccc(OC)c(S(=O)(=O)N3CCOCC3)c2)cc1C,x,x,-26%,8.2µM*,-6%,-6
Cc1c(/C=C/C(=O)c2ccc(O)cc2)cnn1C,39%,-17%,u,u,u,-14
Cc1ccc(Cc2cnc(NC(=O)c3ccco3)s2)cc1,u,5.6µM*,20%,u,u,-6
O=C(COC(=O)c1cncc(Br)c1)NC1CCCCC1,-17%,11%,-7%,-6%,4%,4
COc1ccc(C(=O)NNC(=S)NC(=O)c2ccc(Cl)cc2)cc1,x,x,-22%,x,x,-13
CCNC(=S)NCc1ccc(OC)c(OC)c1,-27%,-1%,-15%,9%,-1%,-7
